# In the antibiotic and cytotoxicity screens of Wong et al. (2023):
# Hit rate of the full screen: of about 39,000 compounds, about 3,300 (8.5%) were called active. The entries come from a sample that favours actives as a whole.
# Test system: HepG2
# Test: cytotoxicity call (relative viability < 0.9)
# Conditions: 10 µM
row,Compound,cytotoxicity call
1,COc1ccc(NC(=O)Nc2ccc3c(c2)CC(=O)N([C@@H](C)CO)C[C@H](C)[C@H](CN(C)Cc2ccc(C(F)(F)F)cc2)O3)cc1,active
2,O=c1c(O)c(-c2ccccc2)oc2cccc(O)c12,inactive
3,COc1cccc(C#Cc2ccc([C@H]3[C@H](CO)N4C(=O)CN(S(=O)(=O)c5ccccc5C)C[C@@H]34)cc2)c1,inactive
4,COc1cccc(C#Cc2cnc3c(c2)C(=O)N([C@H](C)CO)C[C@@H](C)[C@@H](CN(C)C(=O)C2CCOCC2)O3)c1,inactive
5,Cc1noc(C)c1NC(=O)N(C)C[C@@H]1Oc2c(NC(=O)Nc3cccc4ccccc34)cccc2C(=O)N([C@H](C)CO)C[C@@H]1C,inactive
6,Cc1noc(C)c1NC(=O)N(C)C[C@@H]1Oc2ccc(NC(=O)CCN3CCOCC3)cc2CC(=O)N([C@H](C)CO)C[C@@H]1C,inactive
7,C[C@H](CO)N1C[C@H](C)[C@H](CN(C)S(=O)(=O)c2ccccc2)Oc2c(NS(C)(=O)=O)cccc2C1=O,inactive
8,C[C@H](CO)N1C[C@H](C)[C@H](CN(C)Cc2ccc(Oc3ccccc3)cc2)Oc2ccc(NC(=O)Cc3cn(C)c4ccccc34)cc2CC1=O,active
9,COCC(=O)N1[C@@H]2c3ccc(C4=CCCCC4)c(=O)n3C[C@@H]2[C@@H](CO)[C@@H]1C(=O)N1CCOCC1,inactive
10,O=C(CN1CCOCC1)NCC[C@H]1CC[C@H](NS(=O)(=O)c2ccc(F)cc2)[C@H](CO)O1,inactive
11,C#CC1(O)CCC2C3CCC4=CCCCC4C3C(=C)CC21CC (centres undefined),inactive
12,CCCCCCCCCCCCCCCCOP(=O)([O-])OCC[N+](C)(C)C,inactive
13,C[C@@H]1CN([C@@H](C)CO)C(=O)c2cc(NS(=O)(=O)c3ccc(Cl)cc3)ccc2O[C@H]1CN(C)Cc1ccc(Oc2ccccc2)cc1,inactive
14,Cn1nccc1C(=O)NCCN,inactive
15,COc1ccc(NC(=O)Nc2cccc3c2O[C@@H](CN(C)CC2CCCCC2)[C@@H](C)CN([C@@H](C)CO)C3=O)cc1,inactive
16,C[C@@H]1CCCCO[C@H](CN(C)CC2CCCCC2)[C@H](C)CN([C@H](C)CO)C(=O)c2cc(NC(=O)Nc3ccc(F)cc3)ccc2O1,active
17,COCC(=O)N1CC[C@@H](O)[C@@H]1Cc1cnn(C)c1,inactive
18,C[C@H]1CN([C@@H](C)CO)C(=O)c2cc(NC(=O)Cn3cnnn3)ccc2O[C@@H]1CN(C)Cc1ccc(C(=O)Nc2ccccc2N)cc1,inactive
19,C[C@@H]1CN([C@@H](C)CO)S(=O)(=O)c2ccc(C#CC3CCCCC3)cc2O[C@H]1CN(C)C(=O)Cc1ccncc1,inactive
20,C[C@@H]1CN([C@@H](C)CO)C(=O)CCCn2nncc2CO[C@H]1CN(C)C(=O)Nc1ccccc1C(F)(F)F,inactive
21,C[C@@H]1CN([C@H](C)CO)C(=O)c2cc(NC(=O)Nc3ccc(C(F)(F)F)cc3)ccc2O[C@@H](C)CCCCO[C@@H]1CN(C)C(=O)NC1CCCCC1,inactive
22,C[C@@H]1CN([C@H](C)CO)C(=O)c2cccc(NC(=O)C3CCOCC3)c2O[C@@H]1CN(C)S(=O)(=O)c1ccccc1,inactive
23,C[C@@H]1CN([C@@H](C)CO)C(=O)Cc2cc(NS(=O)(=O)c3ccccc3)ccc2O[C@@H]1CN(C)S(=O)(=O)c1cn(C)cn1,inactive
24,C[C@@H]1CN([C@@H](C)CO)C(=O)c2cccc(NC(=O)c3nc4ccccc4s3)c2O[C@@H]1CN(C)CC1CCCCC1,active
25,Cc1noc(C)c1S(=O)(=O)Nc1cccc2c1O[C@@H](CN(C)CC1CC1)[C@@H](C)CN([C@H](C)CO)C2=O,inactive

row,Compound,cytotoxicity call
1,COC(=O)C(CC#Cc1ccc2c(c1)[C@]1(C(=O)N2)[C@H](c2ccc(OCCO)cc2)N2[C@H](c3ccccc3)[C@H](c3ccccc3)OC(=O)[C@H]2[C@@H]1C(=O)Nc1nc2ccccc2s1)C(=O)OC,inactive
2,C[C@H](CO)N1C[C@H](C)[C@H](CN(C)S(=O)(=O)c2ccccc2F)Oc2ncc(C#Cc3cccnc3)cc2C1=O,inactive
3,Cc1cc(-c2ccc3ccccc3n2)nc2ccc3ccccc3c12,inactive
4,C[C@@H]1CN([C@@H](C)CO)C(=O)c2cc(NC(=O)CCN3CCOCC3)ccc2O[C@@H]1CN(C)Cc1ccc2c(c1)OCO2,inactive
5,Cc1noc(C)c1NC(=O)Nc1ccc2c(c1)C(=O)N([C@H](C)CO)C[C@H](C)[C@@H](CN(C)S(=O)(=O)c1ccccc1)O2,inactive
6,C(=N\c1nc2ccccc2[nH]1)/N(c1ccccc1)c1ccccc1,active
7,COc1cc(S(=O)(=O)NCCN2CCN(S(=O)(=O)c3cc(OC)c(Cl)cc3OC)CC2)c(OC)cc1Cl,inactive
8,C[C@H]1CN([C@@H](C)CO)C(=O)c2cc(NC(=O)Cn3cnnn3)ccc2O[C@H]1CN(C)Cc1ccc(Oc2ccccc2)cc1,inactive
9,O=C1CN(S(=O)(=O)Cc2ccccc2)C[C@@H]2[C@H](c3ccc(C#Cc4cccc(F)c4)cc3)[C@@H](CO)N12,inactive
10,Cc1ccc2c(c1)C(=O)C[C@@H](c1ccc(Cl)cc1Cl)O2,inactive
11,C[C@@H]1CN([C@H](C)CO)C(=O)Cc2cc(NC(=O)Cc3ccccc3)ccc2O[C@@H]1CN(C)Cc1ccc(C(F)(F)F)cc1,active
12,C[C@H]1CN([C@@H](C)CO)S(=O)(=O)c2ccc(C#Cc3ccncc3)cc2O[C@@H]1CN(C)C(=O)c1ccncc1,active
13,C[C@@H]1CCCCO[C@@H](CN(C)Cc2ccc(Cl)c(Cl)c2)[C@H](C)CN([C@@H](C)CO)C(=O)c2cc(NS(=O)(=O)c3cccs3)ccc2O1,inactive
14,c1ccc2nc(-c3cn[nH]c3)ccc2c1,inactive
15,C=CC[C@@H](CC(=O)N[C@H](CO)Cc1ccccc1)C(=O)NCCOC(=O)[C@@H](CC=C)CC(=O)OC(C)(C)C,inactive
16,C[C@H]1CN([C@@H](C)CO)C(=O)c2cc(NC(=O)Nc3ccc4c(c3)OCO4)ccc2O[C@@H]1CN(C)Cc1ccc(Oc2ccccc2)cc1,active
17,CCCCC1C(=O)N(c2ccccc2)N(c2ccccc2)C1=O,inactive
18,C[C@H](CO)N1C[C@H](C)[C@H](CN(C)C(=O)Nc2ccc(C(F)(F)F)cc2)Oc2c(NS(=O)(=O)c3ccc(Cl)cc3)cccc2C1=O,active
19,O=S1(=O)C[C@H](NC[C@H]2C[C@@H]3C=C[C@H]2C3)[C@@H](O)C1,inactive
20,C[C@H](CO)N1C[C@H](C)[C@H](CN(C)C(=O)NC2CCCCC2)Oc2c(NS(=O)(=O)c3cn(C)cn3)cccc2C1=O,inactive
21,C[C@@H]1CN([C@@H](C)CO)C(=O)c2cc(NC(=O)NC3CCCCC3)ccc2O[C@@H](C)CCCCO[C@@H]1CN(C)CC1CCCCC1,inactive
22,C[C@@H]1CCCCO[C@@H](CN(C)C(=O)C2CCCCC2)[C@H](C)CN([C@@H](C)CO)C(=O)c2cc(NC(=O)c3ccncc3)ccc2O1,inactive
23,C[C@H]1CN([C@@H](C)CO)C(=O)c2cc(NS(=O)(=O)c3ccc(F)cc3)ccc2O[C@@H]1CN(C)S(C)(=O)=O,inactive
24,CNC[C@@H](O)c1ccc(O)c(O)c1,inactive
